Data: PubChem BioAssay (NCI)
The panel holds about 83,000 compounds, 20% with a hit somewhere; the sample as a whole holds those more often.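 96-well plates, one dose, 48 hours. Percent growth reported; active if below 10.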 Unmarked numbers belong to inactive results. Activity calls are given as the source filed them.

Columns and labels:
Assay in all cases: NCI-60 one-dose screen, 48 h (100 = growth as untreated, 0 = no growth, -100 = all killed)
Conditions in all cases: 10 µM unless noted
NCI-H23 lung = tested on: NCI-H23 lung
NCI-H226 lung = tested on: NCI-H226 lung
NCI-H322M lung = tested on: NCI-H322M lung
HOP-62 NSCLC = tested on: HOP-62 NSCLC
NCI-H460 lung = tested on: NCI-H460 lung
HOP-92 NSCLC = tested on: HOP-92 NSCLC
NCI-H522 lung = tested on: NCI-H522 lung
A549/ATCC NSCLC = tested on: A549/ATCC NSCLC
786-0 renal = tested on: 786-0 renal
COLO 205 colon = tested on: COLO 205 colon

Row | SMILES | growth (NCI-H23 lung) | growth (NCI-H226 lung) | growth (NCI-H322M lung) | growth (HOP-62 NSCLC) | growth (NCI-H460 lung) | growth (HOP-92 NSCLC) | growth (NCI-H522 lung) | growth (A549/ATCC NSCLC) | growth (786-0 renal) | growth (COLO 205 colon)
1 | COc1ccccc1S(=O)Nc1ccccc1 (stereo not given) | 104% | 102% | 94.9% | 124% | 93.6% | 98.5% | 74.9% | 74.4% | 103% | 117%
2 | Cc1ccc(S(=O)(=O)n2cc(C(=O)C(=O)N3CCCCC3)c3ccccc32)cc1 | 55.1% | 87.5% | 92.9% | 80.3% | 91.9% | -0.0596% (active) | 70.2% | 120% | 88.7% | 109%
3 | COC(=O)c1cc(O)c2c(c1C(=O)OC)C[C@H]1[C@@H]3CC=C4C[C@@H](O)CC[C@]4(C)[C@H]3CC[C@]21C | 46% | 70.6% | 66% | 20.4% | 64.6% | 18.6% | 50% | 38.5% | -56.1% (active) | 83.1%
4 | c1ccc(-c2nc(N3CCCNCC3)c3nc(-c4ccccc4)oc3n2)cc1 | 22.3% | 49.9% | 93.7% | 78.2% | -50.1% (active) | 42.4% | 26.4% | -38.8% (active) | 67% | -79.2% (active)
5 | O=c1cc(-c2ccccc2)oc2c(O)c(O)ccc12 | 57.6% | 85.5% | 79% | 52.7% | 17.3% | 7.46% (active) | 43.6% | 55.5% | 65% | 90.7%
6 | CC1(C)CC[C@]2(C(N)=O)CC[C@]3(C)C(=CC[C@@H]4[C@@]5(C)C/C(=C/c6cccnc6)C(=O)C(C)(C)[C@@H]5CC[C@]43C)[C@@H]2C1 | -2.72% [100 µM] (active) | -36.8% [100 µM] (active) | -57.3% [100 µM] (active) | -55.5% [100 µM] (active) | -51.8% [100 µM] (active) | -50.7% [100 µM] (active) | -59.7% [100 µM] (active) | -35.9% [100 µM] (active) | -38.4% [100 µM] (active) | -57.6% [100 µM] (active)
7 | CC(C)CCSC1=CC(=O)c2ccccc2C1=O | 78% | 69.6% | 79.6% | 78.4% | 103% | -74.5% (active) | -68.9% (active) | 79.7% | 90.6% | 132%
8 | O=C(CCNCc1ccccc1)c1ccccc1 | 106% | 102% | 110% | 104% | 110% | 120% | 101% | 101% | 108% | 111%
9 | COc1cc(/C=C/C(=O)/C=C/c2ccc(-n3ccnc3)cc2)ccc1O | 60.6% | 77.9% | 94.8% | 97.9% | 76.4% | 85.2% | 89.5% | 69.3% | 107% | 52.4%
10 | O=C(O)CC1CCCCC1c1ccccc1 (stereo not given) | 111% | 98.7% | 103% | 112% | 119% | 99.8% | 90.1% | 106% | 103% | 113%
11 | Cc1cc(N2CCCCCC2)nc(N2CCN(CC(=O)Nc3ccc4c(ccn4Cc4ccccc4)c3)CC2)n1 | 48.3% | 53.5% | 80.7% | 54.1% | 36.7% | 8.3% (active) | 55% | 46.8% | 39% | 31.2%
12 | CCCN1CC(c2ccc(OC)c(OC)c2)=C(c2cn(C(=O)OCC)c3ccccc23)C1=O | 65.8% | 76.8% | 90.6% | 45.9% | 37.1% | 26.2% | 24% | 46.3% | 54.6% | 41.7%
13 | COc1ccc(C(=O)CSc2nnc(-c3cc(-c4ccccc4)nc4ccccc34)o2)cc1 | 109% | 106% | 99.7% | 97.5% | 106% | 113% | 102% | 98% | 106% | 122%
14 | Cn1cc(-c2noc(-c3cn(C)c4ncc(Br)cc34)n2)c2cc(Cl)ccc21 | 75.1% | 88% | 47.4% | 50.5% | 25.8% | 76.7% | 63.1% | 96.6% | 53.7% | 66.4%
15 | O=C(O)c1cn(C2CC2)c2cc(N3CCN(Cc4c(O)ccc5ccccc45)CC3)c(F)cc2c1=O | 21.9% | 6.89% (active) | 22% | -41.1% (active) | 5.64% (active) | -8.22% (active) | 19.7% | -21.9% (active) | 29.5% | 27.1%
16 | COc1cc2c(=O)[nH]c3cc([N+](=O)[O-])ccc3c2cc1[N+](=O)[O-] | 55.4% | 45% | 60.8% | 85.5% | 14% | 45.9% | 28.7% | 40.5% | 70.1% | 56.6%
17 | O=S(=O)(NCc1ccccc1)c1ncnc2nc[nH]c12 | 106% | 99.4% | 109% | 103% | 117% | 117% | 95.5% | 86.5% | 107% | 109%
18 | CC(C)C1=NOC(=O)C1=Cc1cn(-c2ccccc2)nc1-c1ccccc1 | 98% | 95.2% | 91% | 99.8% | 85.2% | 85.2% | 68.7% | 88.8% | 72.9% | 110%
19 | Cc1cnc(N)nc1OCC(C)(C)CNC(=O)c1cccc(-c2ccc(S(=O)(=O)Nc3ccc4c(c3)N(C(=O)C3CC3)CCC4)cc2)c1 | 48.6% | 59.3% | 84.2% | 59.7% | 53.9% | 53.5% | 65.4% | 49.9% | 90.6% | 55.5%
20 | O=C(C[n+]1ccn(CC(OCc2ccc(Cl)cc2Cl)c2ccc(Cl)cc2Cl)c1)c1ccc(F)cc1 (stereo not given) | -87.8% (active) | -76.4% (active) | -89.3% (active) | -91.3% (active) | -86.1% (active) | -87.5% (active) | -82.2% (active) | 29.9% | -94.3% (active) | -84.8% (active)
21 | CCc1ccc(-c2ccc(COc3ccc(CC4SC(=O)NC4=O)cc3)cc2)cc1 (stereo not given) | 52.2% | 84.5% | 89.8% | 84.5% | 79.3% | 60.7% | 45.5% | 64.8% | 78.1% | 99.9%
22 | CCC(C)[C@H](NC(=O)NC(=O)NC(=O)CI)C(=O)OC (stereo not given in full) | 82.3% | 86.7% | 106% | 87.9% | 95.6% | -34.4% (active) | -86.5% (active) | 91.9% | -50.3% (active) | 10.8%
23 | CC1=CCc2ccccc21 | 97.6% | 95.3% | 91.3% | 101% | 99.8% | 82% | 90.5% | 97.1% | 103% | 105%
24 | C=C(C)[C@@H]1CC[C@]2(C(=O)O)CC[C@]3(C)[C@H](CC[C@@H]4[C@@]5(C)C/C(=C/c6ccco6)C(=O)C(C)(C)[C@@H]5CC[C@]43C)[C@@H]12 | -58.6% [100 µM] (active) | -37.5% [100 µM] (active) | -87.9% [100 µM] (active) | -85.2% [100 µM] (active) | -55.6% [100 µM] (active) | -86.4% [100 µM] (active) | -72.7% [100 µM] (active) | -73.7% [100 µM] (active) | -60.4% [100 µM] (active) | -73.1% [100 µM] (active)
25 | CN(C)c1ccc(-c2ccc(-c3ccc(C(=N)N)cc3)s2)cc1 | -46.4% (active) | 87.4% | 40.2% | -33.2% (active) | -71.1% (active) | 24.5% | -50.3% (active) | -72.7% (active) | -63.9% (active) | -66.6% (active)
